# DAGLB inh: blocks human DAGLB lipase activity; Q8NCG7; HEK293T DAGLB membrane lysate, EnzChek fluorogenic substrate; inhibition, % at 5.17 µM; 340,000 tested, 0.059% active; AID 504411; in the data active means inhibition above about 34%;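 further: 0% = enzyme with vehicle and 100% = wells lacking enzyme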
# MsrA inh: inhibitors of bovine MsrA; AID 651718; purified bovine MsrA, absorbance read-out; 360,000 tested, 0.75% active; inhibition, % at 15.5 µM;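 further: 0% = vehicle wells with enzyme and 100% = reference inhibitor wells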
# DSG3 Ab inh: human desmoglein-3 autoantibody binding inhibition | 310,000 tested, 0.48% active | DSG3-coupled beads, scFv-anti-DSG3-GFP binding, flow cytometry; active compounds read low | binding (percent of control), % at 10 µM;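 active means binding more than 3 SD below its plate's average and above zero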;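 further: hits lower antibody fragment binding to DSG3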
# Target sequence (P32926 whole entry, looked up, the tested form may be a part): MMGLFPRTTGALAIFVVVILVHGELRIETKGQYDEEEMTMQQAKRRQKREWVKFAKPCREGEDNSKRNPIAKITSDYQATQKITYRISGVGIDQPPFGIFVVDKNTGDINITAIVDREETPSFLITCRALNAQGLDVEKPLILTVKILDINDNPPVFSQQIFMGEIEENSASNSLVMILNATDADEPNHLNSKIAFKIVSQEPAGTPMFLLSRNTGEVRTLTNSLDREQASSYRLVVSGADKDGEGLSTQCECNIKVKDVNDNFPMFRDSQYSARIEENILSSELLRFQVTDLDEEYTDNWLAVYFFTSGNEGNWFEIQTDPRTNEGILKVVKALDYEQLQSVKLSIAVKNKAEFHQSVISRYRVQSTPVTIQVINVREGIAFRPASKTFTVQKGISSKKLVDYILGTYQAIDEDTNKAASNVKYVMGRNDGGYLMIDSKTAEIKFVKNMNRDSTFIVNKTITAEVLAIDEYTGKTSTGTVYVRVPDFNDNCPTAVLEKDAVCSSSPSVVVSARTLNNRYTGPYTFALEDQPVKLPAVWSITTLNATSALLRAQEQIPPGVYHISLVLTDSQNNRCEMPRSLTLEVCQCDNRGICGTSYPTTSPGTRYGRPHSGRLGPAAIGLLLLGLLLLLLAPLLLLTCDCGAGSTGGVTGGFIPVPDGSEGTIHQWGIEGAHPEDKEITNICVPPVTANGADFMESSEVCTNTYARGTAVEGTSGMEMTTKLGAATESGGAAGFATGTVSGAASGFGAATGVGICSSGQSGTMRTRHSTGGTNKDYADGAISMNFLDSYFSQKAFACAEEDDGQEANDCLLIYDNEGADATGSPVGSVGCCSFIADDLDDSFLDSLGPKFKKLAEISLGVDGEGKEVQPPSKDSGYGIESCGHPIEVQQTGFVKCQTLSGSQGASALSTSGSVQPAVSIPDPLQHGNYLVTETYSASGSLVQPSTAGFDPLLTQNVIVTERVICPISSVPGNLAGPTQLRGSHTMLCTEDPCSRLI
# MsrA act: activators of bovine methionine sulfoxide reductase A; 360,000 tested, 0.3% active; purified bovine MsrA, absorbance read-out; activation, % at 10.6 µM; in the data active means activation above about 7.5%;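 further: 0% = vehicle and 100% = reference activator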
# NadD block: NadD (S. aureus) enzyme inhibition; purified NadD enzyme, colorimetric absorbance read-out; inhibition, % at 20 µM; 360,000 tested, 0.78% active; AID 602399; in the data active means inhibition above about 26%
# rCAG RNA binder: binds r(CAG) RNA repeats | inhibition, % at 3 µM | 370,000 tested, 1.3% active | r(CAG) RNA repeat, TO-PRO-1 dye displacement fluorescence;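 active means inhibition above the plate cutoff, the mean of all test compounds on that plate plus 3 SD, cut at about 35% in these data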;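 further: 0% = DMSO alone and 100% = 100 µM mitoxantrone as full dye displacement; higher means more dye released from RNA so lower well fluorescence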
# MsrA inh confirm: confirmation of bovine MsrA inhibitors; 2,300 tested, 41% active; shares compounds with MsrA inh; purified bovine MsrA, absorbance read-out; AID 651822; inhibition, % at 15.5 µM;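 further: coupled to thioredoxin reductase with NADPH and selenocystamine and DMSO as substrate; 0% = vehicle only and 100% = full effect of reference inhibitor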
# Active calls of the source: *; x = not tested or not shown. Shown are actives, neighbours in structure and some others; about 3.2% of the full set was active somewhere. Unless noted, no stated cut-off is given here; in the data, active means inhibition above about 4.5%; inactive means the rest.
SMILES,DAGLB inh,MsrA inh,DSG3 Ab inh,MsrA act,NadD block,rCAG RNA binder,MsrA inh confirm
COc1cc(/C=C/C(=O)NC(=O)c2ccccc2O)ccc1O,1.8,5.6*,102.0,-4.5,-3.5,4.0,4.2
O=C(/C=C/c1cccc(F)c1)c1ccc(N2CCOCC2)cc1,1.1,0.9,99.0,-4.4,-10.2,0.8,x
COCc1cc(C)nc(OCC(=O)N/N=C/c2ccc(C)o2)c1C#N,-0.1,6.7*,90.1,-5.3,-2.3,-1.1,2.4
Cc1ccc(-c2cc(C(F)F)nc(N3CCOCC3)n2)cc1,-15.5,10.5*,87.0,-2.9,-3.3,-1.8,9.7*
CCCCCc1c(-c2cccc(OC)c2)ncn1CCc1ccccc1OC,x,21.3*,x,-1.5,-2.9,1.2,17.5*
COCCCN1C(=O)C(CC(=O)NCCc2ccccn2)CC(C(=O)N2CCCCCC2)=C1C (stereo unspecified),x,-0.6,x,-1.6,4.6,-1.7,x
CC1(C)Oc2cc3oc(=O)ccc3c3c2C2C1CCC(C)(O3)C2O (stereo unspecified),x,2.1,x,-5.6,4.6,-1.5,x
COc1ccc2cc3cc(C(=O)NCc4cccnc4)oc3nc2c1,-0.8,5.6*,106.7,-5.7,1.2,4.0,3.8
CN(C)c1ccc(/C=N/NC(=O)c2ccc3c(c2)OCCO3)cc1,0.6,5.0*,108.2,-4.0,1.0,-2.7,5.5*
CCOC(=O)Cc1csc(NC(=O)COc2ccc(C)cc2)n1,-1.3,0.1,105.5,-1.5,-6.4,-4.6,x
CCc1nc(N)nc(N)c1-c1ccc(Cl)c([N+](=O)[O-])c1,-1.4,0.5,94.5,-0.6,1.0,-0.8,x
O=C(NCCc1c[nH]c2ccccc12)OCc1cn(Cc2cccc(F)c2F)nn1,x,x,x,x,x,4.5,x
CC(COc1cccc(C(F)(F)F)c1)CN1CCC(C(O)(c2ccccc2)c2ccccc2)CC1 (stereo unspecified),x,x,x,x,x,1.5,x
COC(=O)[C@H](C(C)C)N(CCCc1cn(CC2CCCCC2)nn1)S(=O)(=O)c1ccccc1Br,x,x,x,x,x,3.2,x
CCOC(=O)c1nnsc1Nc1ccc(C)c(C)c1,-13.1,8.2*,99.7,0.4,-1.1,0.0,7.0*
CN(C)c1ccc(NC2=C(Cl)C(=O)c3ccccc3C2=O)cc1,21.6,8.2*,94.9,-1.1,-2.9,2.8,2.5
CC(C)N1CCCCC(NC(=O)COCc2ccccc2)C1=O (stereo unspecified),x,x,x,x,x,-2.2,x
O=C1NC(=O)/C(=C\c2ccc(OCc3cccc(C(=O)O)c3)c(Cl)c2)N1,1.2,5.3*,101.0,-3.8,-1.9,15.4,3.8
COc1cc(/C=N/NC(=O)c2cc(-c3cccs3)nc3ccccc23)ccc1O,-3.5,4.9*,98.0,-3.7,13.9,20.8,4.0
O=C(NC1CCCCN(Cc2cccc(C(F)(F)F)c2)C1=O)c1cccc(F)c1 (stereo unspecified),x,x,x,x,x,0.1,x
CCn1cc(/C=C(\NC(=O)c2ccccc2)C(=O)NCCCN2CCOCC2)c2ccccc21,2.9,4.7*,x,-3.2,2.1,-2.9,4.2
COc1ccc(S(=O)(=O)N2CCN(C(=O)CSc3nc4ccccc4nc3N3CCCCC3)CC2)cc1,x,x,x,x,x,9.2,x
CCOc1cc(/C=C2/NC(=O)NC2=O)cc(Br)c1OCc1ccc(C(=O)O)cc1,3.9,6.2*,104.4,-5.8,6.7,18.4,2.2
N#Cc1ccc(Cn2ccc3ccc(-c4ccc5ccn(C(=O)C6CCCCC6)c5c4)cc32)cc1,x,x,x,x,x,21.6,x
COc1ccc([C@H]2OC(=O)C[C@H]2C(=O)N2CCN(C(=O)C3CCCO3)CC2)cc1OC (stereo partly specified),x,x,x,x,x,-1.2,x
COc1ccc(-c2cccc3c2C2CC3CCN2C(=O)OCc2ccccc2)cc1 (stereo unspecified),-20.1,6.4*,91.6,-1.7,3.2,2.8,1.8
CCOC(=O)c1cc(C(C)(C)C)nc(SC)c1C#N,-13.0,6.2*,x,-3.6,-5.8,-4.6,2.9
Cc1ccc(NC(=O)CN2C(=O)NC(C)(C3CC3)C2=O)c(C)c1 (stereo unspecified),1.4,-1.5,93.0,-2.8,-0.4,2.8,x
CN(C)c1ccc(C(=O)N/N=C/c2ccccn2)cc1,-1.9,7.4*,108.8,-3.2,-3.3,1.3,3.5

# Bioassay records (PubChem)
